# Article PMC7819943, “Rice protein-binding microarrays: a tool to detect cis-acting elements near promoter regions in rice”
# The full ranking holds about 39,000 sequences; the median of “fluorescence intensity (a.u.)” is about 4,300, and the highest 2% start at about 39,000. This excerpt belongs to a sample that is enriched for the highest values.
# Biological target: T1, OsSMF1 (Oryza sativa, UniProt Q6ZLB0 1-436)
# T1 sequence: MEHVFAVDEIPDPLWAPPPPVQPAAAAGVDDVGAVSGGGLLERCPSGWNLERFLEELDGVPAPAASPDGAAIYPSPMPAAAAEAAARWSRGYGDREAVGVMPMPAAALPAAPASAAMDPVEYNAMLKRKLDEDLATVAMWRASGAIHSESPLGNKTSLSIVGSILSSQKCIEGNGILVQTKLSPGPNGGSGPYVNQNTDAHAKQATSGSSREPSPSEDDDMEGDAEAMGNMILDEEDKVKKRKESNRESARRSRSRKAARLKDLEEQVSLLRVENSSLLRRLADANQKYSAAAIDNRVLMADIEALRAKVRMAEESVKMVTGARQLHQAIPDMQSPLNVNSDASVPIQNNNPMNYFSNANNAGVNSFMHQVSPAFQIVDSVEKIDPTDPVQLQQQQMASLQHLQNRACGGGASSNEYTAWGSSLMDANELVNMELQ
# Assay: protein-binding microarray (RPBM); PBS, 2% BSA, 51.3 ng/ul salmon testes DNA, 50 uM zinc acetate, 200 nM TF, 25 C, 1 h; high values mean tight binding
# Conditions: protein: recombinant; tags: N-terminal polyhistidine and DsRed monomer fusion (pET32a); chain copies: 2; label: CyDye5-dUTP incorporated in the synthesized complementary strand; 3' TTTTT single-stranded linker to array surface; dsDNA, one strand shown
# Summary of the method: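 The binding signal for each feature is its fluorescence intensity in arbitrary units. An Axon 4000B scanner was used to read a custom Agilent array that had been made double-stranded with Cy5-dUTP primer extension, blocked with 2% BSA, incubated at 25 °C for 1 h with 200 nM protein in PBS, 2% BSA, salmon testes DNA and 50 µM zinc acetate, and washed. The protein was an N-terminal polyhistidine–DsRed transcription factor fusion from E. coli BL21-CodonPlus, purified on Ni–NTA.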
row,Sequence,binding signal
1,ACCCATATAATTAAGGTGCCAATGCTGCTAATACTCTCTCCGGAGTCACCTAGTGCAG,46100 fluorescence intensity (a.u.)
2,AAATAGCCAAGCCATATCATCTCATCCATATCATAATCGGCGGAGTCACCTAGTGCAG,3200 fluorescence intensity (a.u.)
3,TATTTGTATTATGTTGCAAATGTTGCAATATATATATTTACGGAGTCACCTAGTGCAG,15300 fluorescence intensity (a.u.)
4,CGCAAACATTTTCGGAATATACGAATCCAGCGTTGCACTGCGGAGTCACCTAGTGCAG,3250 fluorescence intensity (a.u.)
5,TTGGCGGTGATCGAGGTTAGACATCTCACCGTCAATCTTGCGGAGTCACCTAGTGCAG,3180 fluorescence intensity (a.u.)
6,TGTGTTCTGCAATGCATAATTGCACCAGTTCTAGTACCTGCGGAGTCACCTAGTGCAG,45300 fluorescence intensity (a.u.)
7,AGCTAGCTAGCTAACTAGTAAGGAGGTACACGTAGGTAGCCGGAGTCACCTAGTGCAG,6960 fluorescence intensity (a.u.)
8,ATAAAAGAGAAGAGCAGCAGGCCAGCTGCAGGACGGACTTCGGAGTCACCTAGTGCAG,3820 fluorescence intensity (a.u.)
9,CTGACGAGCAGAACATTAGCTATCCTATCCAGAATAGTTTCGGAGTCACCTAGTGCAG,47400 fluorescence intensity (a.u.)
10,TTCATATCATATACGTACACGTGGAATAATTTGTAATTATCGGAGTCACCTAGTGCAG,9010 fluorescence intensity (a.u.)
11,TTTTGAGCCTAGTTAGTCCATGATTAGCCATAAATGCTACCGGAGTCACCTAGTGCAG,4540 fluorescence intensity (a.u.)
12,AGAAAAGAAAACGCGGCAATAAACAATGACACGGCCTGTCCGGAGTCACCTAGTGCAG,4200 fluorescence intensity (a.u.)
13,CTCCTCCGCCGCCGCCGCTCCCAGCCTGCACGCCGGCCGCCGGAGTCACCTAGTGCAG,26200 fluorescence intensity (a.u.)
14,AATTACATAATTTTAATACGAAGATGAATGATCAAATATACGGAGTCACCTAGTGCAG,56600 fluorescence intensity (a.u.)
15,TGGGTGAGAGTTTGAACCCGAACATATGACACATCTATGTCGGAGTCACCTAGTGCAG,3270 fluorescence intensity (a.u.)
16,CAGGAATTGAACTATTAAGATCCATTATGTTGCTCTAAAACGGAGTCACCTAGTGCAG,3310 fluorescence intensity (a.u.)
17,GATTAAATGGAAGAGAGAATGAATAATTAAGATTTAAAGACGGAGTCACCTAGTGCAG,27400 fluorescence intensity (a.u.)
18,TTAGGACCATAATATCTAATGTTACATGCCACGTACCAAACGGAGTCACCTAGTGCAG,7280 fluorescence intensity (a.u.)
19,CATAACAACCACTAAAACATTATGAATATTTTGTACATACCGGAGTCACCTAGTGCAG,22800 fluorescence intensity (a.u.)
20,CTCGATCACACACGGTGTCACAGTCACAGGTGCATTGACGCGGAGTCACCTAGTGCAG,7140 fluorescence intensity (a.u.)
21,GGAGAGCTCCGGGAAGACGCGCGCTGACGCGGCCTCCCTGCGGAGTCACCTAGTGCAG,8860 fluorescence intensity (a.u.)

row,Sequence,binding signal
1,ATCTAGCGACGAGAAGAGAGGAAGGGAGGGAGGCGTCACGCGGAGTCACCTAGTGCAG,3830 fluorescence intensity (a.u.)
2,GTCAGTGTGGCCACGTCAGCATCCTCTCTTTTCCTCTCTTCGGAGTCACCTAGTGCAG,40800 fluorescence intensity (a.u.)
3,CAGAAACCAACCAACACAAGACACCGACCGACGCCGACCACGGAGTCACCTAGTGCAG,8450 fluorescence intensity (a.u.)
4,TTTGTCTATAAATTTAGTCAAACTTGAAACAATTTGATTTCGGAGTCACCTAGTGCAG,14600 fluorescence intensity (a.u.)
5,AAGGTGAGGTTGGTCAACATTTGTCATCAAATTTTGATCACGGAGTCACCTAGTGCAG,3400 fluorescence intensity (a.u.)
6,CGGAATGTCTCCGCGGAAGATGCCCAAGGAATCGCCTGGCCGGAGTCACCTAGTGCAG,39500 fluorescence intensity (a.u.)
7,TGCTTTCCTCCCTTTATTACTACATCATGCGCCTTCGTGACGGAGTCACCTAGTGCAG,3370 fluorescence intensity (a.u.)
8,ATGATGAGTAGGAGTTTGTGCAGGTGGACGGCGGTGGTGGCGGAGTCACCTAGTGCAG,3180 fluorescence intensity (a.u.)
9,AAGAGCGTTTAAACAAGCTGTGGAGTCAGCAGATAGATTACGGAGTCACCTAGTGCAG,3940 fluorescence intensity (a.u.)
10,TATGTATGAATGACAACACCGCCACGTCAGCGCCACGTCACGGAGTCACCTAGTGCAG,50400 fluorescence intensity (a.u.)
11,GGTCTTGGTAGCCACCGTGTACGGCCTCTGCGGCATGCAGCGGAGTCACCTAGTGCAG,3770 fluorescence intensity (a.u.)
12,ACGCATGGATCCACGTGACGTCACGCCACGTCATCCACCACGGAGTCACCTAGTGCAG,60800 fluorescence intensity (a.u.)
13,TAGGATGCCACGTCATCTCTCCCTTCCCCTCTCTCTCTCCCGGAGTCACCTAGTGCAG,27000 fluorescence intensity (a.u.)
14,TAAATGTTCGTGTGGCATGCCACATCAGCACCACGTAGGACGGAGTCACCTAGTGCAG,21400 fluorescence intensity (a.u.)
15,CTATTGCAAATTGCAATGCTGTATATGCACTTCATTAGAACGGAGTCACCTAGTGCAG,54100 fluorescence intensity (a.u.)
16,TCCGAACATCCGCGTGTCTGCTTCTGCGCCAGCCCGAGCCCGGAGTCACCTAGTGCAG,44300 fluorescence intensity (a.u.)
17,TCCCGTCTCGTCCGTCGTCTCCTCCGCTCCTTGCGCCAAGCGGAGTCACCTAGTGCAG,3200 fluorescence intensity (a.u.)
18,GGCTGACGGCTGGTGAGAAGCCACGTCAGCATTTAATTCCCGGAGTCACCTAGTGCAG,13100 fluorescence intensity (a.u.)
19,CTGTGTGAACAACAAATCAATGGCCACGTCATATATGTACCGGAGTCACCTAGTGCAG,16800 fluorescence intensity (a.u.)
20,ATAAAATTGCCACATAAGCACCACGTCAATGCTATGTGGGCGGAGTCACCTAGTGCAG,29700 fluorescence intensity (a.u.)
21,TTAGCTGGGATGAATTGGGAATGGCTGATGATTCATTGCTCGGAGTCACCTAGTGCAG,3790 fluorescence intensity (a.u.)
